According to PubChem BioAssay AID488890 (Southern Research Specialized Biocontainment Screening …, 2010):
The whole screen tested about 320,000 compounds, of which about 1,300 (0.41%) were called active. Roughly 3% stayed inconclusive and do not appear here. The rule behind the calls is not given here. These entries were drawn from the full list. Entries with a potency or affinity are not part of this list.

Assay: growth inhibition of non-replicating M. tuberculosis (AID 488890);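 note: plate controls were DMSO cells for no effect and high antibiotic wells for full effect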
Details: Mycobacterium tuberculosis non-replicating, at 25 µM, stronger effect = higher value
With `COc1cccc(Nc2nc(C)cc(C)c2C(N)=O)c1` the inhibition was -12.4%.
In the case of `COc1ccc2cc(CN(Cc3cccs3)Cc3nnnn3Cc3ccccc3)c(=O)[nH]c2c1`, the inhibition is reported as 27.5%.
Compound `Cc1[nH]n(-c2ccccc2)c(=O)c1C(=O)c1ccc([N+](=O)[O-])cc1` has an inhibition of 16.4%.
Work on `Cc1[nH]n(-c2ccccc2)c(=O)c1C(=O)c1cccc(F)c1` yielded an inhibition of 69%.
For `Cc1cccc[n+]1CC(=O)/C=C1\N(C)c2ccccc2C1(C)C`, the inhibition was -1.75%.
`COc1ccc(CN2CCC(n3nccc3NC(=O)C3CC3)CC2)c(OC)c1OC` gave an inhibition of -1.17%.
With `O=S(=O)(NCCN1CCOCC1)c1cc(Cl)ccc1Cl` the inhibition was 10.9%.
In the case of `CC(C)(C)c1cc(C(=O)N/N=C/c2ccc(-c3ccccc3[N+](=O)[O-])o2)n[nH]1`, the inhibition is reported as 26.9%.
With `Cc1cc(C(=O)N/N=C/c2ccc(C)s2)n[nH]1` the inhibition was 4.06%.
Work on `Cc1ccsc1/C=N\NC(=O)c1cc(C(C)(C)C)[nH]n1` yielded an inhibition of 12.6%.
With `Cc1cc(C(=O)N/N=C/c2cccc([N+](=O)[O-])c2O)n[nH]1` the inhibition was 14.7%.
Compound `Cc1c(C(=O)OCC[N+]2(C)CCCCC2)oc2ccccc12` has an inhibition of -0.02%.
Compound `O=C(NCC(c1cccs1)N1CCOCC1)c1cccc([N+](=O)[O-])c1` (stereo unspecified) has an inhibition of 3.78%.
With `O=C(NCC(c1cccs1)N1CCOCC1)c1ccc([N+](=O)[O-])cc1` (stereo unspecified) the inhibition was -4.42%.
For `CCOCCCN(C(=O)c1snc(C(N)=O)c1N)C(C(=O)NC1CCCC1)c1ccc(O)cc1` (stereo unspecified), the inhibition was 12.3%.
For `O=C(c1ccc(Cl)s1)N(Cc1nnc(-c2ccccc2Cl)o1)C1CC1`, the inhibition was 31.8%.
For `CCCN(Cc1nnc(-c2ccccc2Cl)o1)C(=O)c1cc2ccccc2o1`, the inhibition was 30.8%.
In the case of `CCCN(Cc1nnc(-c2ccccc2Cl)o1)C(=O)c1oc2ccccc2c1C`, the inhibition is reported as -13.1%.
`O=C(C1=COCCO1)N(Cc1nnc(-c2ccccc2Cl)o1)C1CC1` gave an inhibition of 2.01%.
In the case of `COc1ccc(S(=O)(=O)N2CCOC23CCN(S(=O)(=O)c2cc(C)ccc2OC)CC3)cc1`, the inhibition is reported as 5.02%.
With `CC(NC(=O)CC1Sc2ccccc2NC1=O)c1ccccc1` (stereo unspecified) the inhibition was 0.31%.
`CCN(CC)C(=O)C(=O)N/N=C/c1ccc(C(=O)OC)cc1` gave an inhibition of -0.1%.
With `CCOc1cc2c(cc1OCC)C(c1ccc(C(=O)O)cc1)NCC2` (stereo unspecified) the inhibition was -6.9%.
Work on `N/C(=N/OC(=O)c1cccc([N+](=O)[O-])c1)c1cccc([N+](=O)[O-])c1` yielded an inhibition of 18.3%.
With `Cc1cccc(C(=O)O/N=C(\N)c2cccc([N+](=O)[O-])c2)c1` the inhibition was 75%.
For `COc1ccc(C(CNC(=O)c2cccc(NC(=O)c3cccs3)c2)N2CCCC2)cc1` (stereo unspecified), the inhibition was 27.7%.
With `CCn1nc(-c2ccccc2)nc2c(=O)n(C)c(=O)nc1-2` the inhibition was -28.8%.
`Cn1nc(-c2ccccn2)nc2c(=O)n(C)c(=O)nc1-2` gave an inhibition of 74.7%.
Compound `CC1(C)CN(c2ccc(Br)cc2Br)C1=O` has an inhibition of 8.63%.
`CCOC(=O)N1CCN(S(=O)(=O)c2ccc(C(=O)N(CCCN(C)C)c3nc4cc(OC)ccc4s3)cc2)CC1` showed an inhibition of 8.58%.
`Oc1ccc(CNc2ccccc2F)c2cccnc12` gave an inhibition of 38.5%.
For `OCc1ccc(O)c2ncccc12`, the inhibition was 26%.
With `CCCn1c(C(C)Nc2nc(-c3ccc(C)cc3)cs2)nc2cc(Cl)c(Cl)cc21` (stereo unspecified) the inhibition was 17.9%.
`COc1ccccc1NC(=O)Cn1cnc2sc(C(=O)Nc3cc(OC)c(OC)c(OC)c3)c(C)c2c1=O` gave an inhibition of -13%.
`Cc1ccc(NC(=S)N2CCC(NC(=O)C3CCCCC3)CC2)cc1C` gave an inhibition of -8.16%.
Work on `Cc1nn(CC(=O)NCc2cc3ccccc3[nH]2)c(C)c1[N+](=O)[O-]` yielded an inhibition of -11.5%.
Compound `COC(=O)c1ccc(NC(=O)c2ccc(NC(=O)c3ccco3)cc2)cc1` has an inhibition of 9.4%.
Work on `O=C(CNC(=O)c1ccco1)NCC(=O)OCc1ccc(C(=O)Oc2ccc(Cl)cc2)cc1` yielded an inhibition of 5.36%.
`O=C(CNC(=O)c1ccco1)OCc1ccc(C(=O)c2ccccc2)cc1` gave an inhibition of 74.7%.
Work on `O=C(Nc1ccc(OC(=O)c2ccco2)cc1)c1ccco1` yielded an inhibition of 53.6%.
`O=C(CCN1C(=O)/C(=C\c2ccccc2)SC1=S)NNC(=O)c1ccccc1O` gave an inhibition of -13.1%.
With `CN(C)CCCNC1CS(=O)(=O)CC1O` (stereo unspecified) the inhibition was -14.7%.
`CCOC(=O)C1=C(C)NC2=C(C(=O)CC(C)(C)C2)C1c1ccc2c(c1)CCCN2C` (stereo unspecified) showed an inhibition of 58.9%.
Work on `COCCN1C(=O)/C(=C/c2c(OC)cc(OC)cc2OC)C(=O)N(c2ccccc2)C1=O` yielded an inhibition of 2.58%.
`Cc1cccc(NC(=O)CC(=O)Nc2cccc(C)c2)c1` showed an inhibition of 17.8%.
With `CCOC(=O)c1c(NC(C)=O)sc2c(O)c(Br)ccc12` the inhibition was 33.9%.
`CCOC(=O)c1c(NC(C)=O)sc2c(OC)c(Br)ccc12` gave an inhibition of 3.98%.
In the case of `Cc1onc(-c2c(F)cccc2Cl)c1C(=O)N(Cc1ccccc1)C(C)C`, the inhibition is reported as 7.25%.
With `CC1CC(C)CN(S(=O)(=O)c2ccc3oc(=O)ccc3c2)C1` (stereo unspecified) the inhibition was -8.91%.
For `COC(=O)c1ccccc1NC(=O)CCCn1nc([N+](=O)[O-])cc1C`, the inhibition was 1.55%.
Compound `CC1CCC(NC(=O)c2cc3ccccc3cc2O)CC1` (stereo unspecified) has an inhibition of 38.1%.
`CC(C)OC(=O)c1cccc2c1C(=O)c1ccccc1-2` gave an inhibition of 1.02%.
With `COC(=O)c1cc2c(C)c(C)c3ccccn3c-2c1C(=O)OC` the inhibition was 2.38%.
Work on `Cc1cc(C(=O)CCC(=O)Nc2ncccc2C)c(C)s1` yielded an inhibition of 25.8%.
Work on `CS(=O)(=O)N1CCc2cc(S(=O)(=O)Nc3ccc4c(c3)OCCO4)ccc21` yielded an inhibition of 5.57%.
With `Cc1ccc(OCC(=O)Nc2nnn(C)n2)c(C)c1` the inhibition was -10.8%.
For `CCn1nnc(NC(=O)COc2ccc([N+](=O)[O-])cc2)n1`, the inhibition was 15.6%.
With `CCOc1ccc(C(=O)Nc2nnn(CC)n2)cc1` the inhibition was -19.1%.
Compound `Cc1cccc(OCC(=O)Nc2nnn(C)n2)c1C` has an inhibition of 7.29%.
For `NC(N)=NS(=O)(=O)c1ccc(NC(=S)NC(=O)c2ccc(Br)cc2)cc1`, the inhibition was 2.25%.
Work on `CN(C)CCC#CC1(O)c2ccccc2-c2ccccc21` yielded an inhibition of -5.2%.
`CCc1ccc(CNC(=O)c2ccc3nc(C4CCCCC4)oc3c2)nc1` gave an inhibition of 56.5%.
Compound `O=C1c2ccccc2C(=O)N1CC#CCN1CCN(C(c2ccccc2)c2ccccc2)CC1` has an inhibition of -1.98%.
With `c1ccc(-c2noc(C3CCCCC3)n2)nc1` the inhibition was 18.3%.
With `c1ccc(-c2noc(CC3CCCCC3)n2)cc1` the inhibition was 69.6%.
Work on `c1ccc(CCc2nc(-c3cccnc3)no2)cc1` yielded an inhibition of 20%.
Work on `c1ccc(Cc2nc(-c3ccccn3)no2)cc1` yielded an inhibition of 16.8%.
Work on `CC(=O)CC1=NC(C)(C)Cc2ccccc21` yielded an inhibition of 0.57%.
Work on `c1ccc(CNc2ccc3ccccc3n2)nc1` yielded an inhibition of 21.1%.
With `COc1cc2c(cc1NC(=O)COC(=O)C1CC(=O)N(Cc3ccco3)C1)oc1ccccc12` (stereo unspecified) the inhibition was 6.37%.
In the case of `Cc1ccc(-n2c(-c3ccncc3)nnc2-c2cccs2)cc1`, the inhibition is reported as -0.27%.
For `COc1ccccc1N1CCN(C(=O)c2ccc(Br)s2)CC1`, the inhibition was 70.2%.
With `COc1ccccc1N1CCN(C(=O)c2cc(C(=O)N3CCN(c4ccccc4OC)CC3)cc([N+](=O)[O-])c2)CC1` the inhibition was 12.5%.
Work on `O=C(c1ccc([N+](=O)[O-])s1)N1CCN(c2ccccc2)CC1` yielded an inhibition of -13.2%.
For `O=C(c1cccc([N+](=O)[O-])c1)N1CCN(c2cccc(Cl)c2)CC1`, the inhibition was 38.1%.
Work on `NC(=O)CCn1ccc2ccccc21` yielded an inhibition of 2.82%.
In the case of `Cc1cc(C)n(C(=O)c2ccc(C)c(S(=O)(=O)N3CCCCC3)c2)n1`, the inhibition is reported as -9.14%.
In the case of `Cc1ccc(C(C)C)cc1OCC(=O)NNC(=O)Nc1ccccc1`, the inhibition is reported as -5.51%.
Work on `COc1ccc(C(=O)NNC(=O)C(=O)Nc2ccc(C)c(Cl)c2)cc1` yielded an inhibition of 73%.
Work on `Cc1c(Cl)cccc1NC(=O)CCC(=O)NNC(=O)c1ccccc1Cl` yielded an inhibition of 3.92%.
In the case of `Cc1c(Cl)cccc1NC(=O)CNC(=O)c1ccccc1F`, the inhibition is reported as 17.3%.
`Cc1cc(NC(=O)c2ccccc2C)ccc1NC(=O)c1ccccc1Cl` gave an inhibition of -10.5%.
In the case of `Cc1ccc(S(=O)(=O)NCC(=O)NCC(=O)OCc2c(F)cccc2Cl)cc1`, the inhibition is reported as -16.7%.
In the case of `COC(=O)c1c(NC(=O)c2cccc([N+](=O)[O-])c2)sc(C(N)=O)c1C`, the inhibition is reported as 51.4%.
Compound `COc1cc(/C=N/NC(=O)c2ccc(N)cc2)ccc1OC(=O)c1cccc(C)c1` has an inhibition of 35.7%.
In the case of `CCN(C(=O)COC(=O)c1cc2ccccc2cc1O)C1CCS(=O)(=O)C1` (stereo unspecified), the inhibition is reported as 9.53%.
`CC(C)CC(NC(N)=O)C(=O)Nc1ccc(Cl)c(Cl)c1` (stereo unspecified) showed an inhibition of 13.8%.
Compound `CCNC(=O)/N=C1/NC(=O)C(C(C)C)O1` (stereo unspecified) has an inhibition of 0.48%.
With `CC(C)(C)NC(=O)Cn1cc(C(=O)c2ccccc2F)c2ccccc21` the inhibition was 0.38%.
`CCCCOc1ccc(-c2nc(/C=N/c3nccs3)c(O)o2)cc1` showed an inhibition of 62.2%.
`CN=Cc1nc(-c2ccccc2)oc1O` showed an inhibition of 10.9%.
Work on `O=C(O)CN(Cc1ccccc1)S(=O)(=O)c1ccc2c(c1)OCCO2` yielded an inhibition of -8.61%.
Work on `CC1CN(C(=O)c2ccc(COc3ccc(C(C)C)cc3)o2)CC(C)O1` (stereo unspecified) yielded an inhibition of 54.3%.
`COc1ccc(NC(C)=O)cc1NC(=O)CSc1nnc(-c2ccc(F)cc2)n1N` gave an inhibition of -6.88%.
For `O=[N+]([O-])c1ccc(NC(=S)N2CCc3ccccc3C2)cc1`, the inhibition was -1.08%.
With `CC[n+]1c(/C=C(/C)SC)sc2ccccc21` the inhibition was 67%.
Compound `CC[n+]1c(/C=C(\C)SC)sc2ccccc21` has an inhibition of 0.12%.
Work on `CCn1c(N2CCN(C(=S)NCCc3ccccc3)CC2)nc2ccccc21` yielded an inhibition of 63.9%.
Work on `COc1ccc2[nH]c(C)c(CCNCc3cn(C)c4ccccc34)c2c1` yielded an inhibition of 60.3%.
Compound `Cc1[nH]c2ccc(OC(F)(F)F)cc2c1CCNCc1cccc([N+](=O)[O-])c1` has an inhibition of 77.6%.
Work on `CC1=C(CCN2CCN(C(C)C)C(CCO)C2)C(C)(C)CCC1` (stereo unspecified) yielded an inhibition of 12.7%.
Compound `CC1=C(CCN2CCN(C3CCCC3)C(CCO)C2)C(C)(C)CCC1` (stereo unspecified) has an inhibition of 54.5%.
`CCOc1ccccc1NC(=S)N1CCC(c2nc3ccccc3o2)CC1` showed an inhibition of 29.4%.
With `COc1ccc(NC(=O)Cn2nnc(C(=O)NCc3ccco3)c2N)cc1` the inhibition was -3.46%.
With `CCCC1(CCC)NC(=O)NC1=O` the inhibition was 36.8%.
Compound `O=C(CCc1ccccc1)NCc1ccncc1` has an inhibition of 7.15%.
Work on `Cc1nc(Nc2ccc(S(N)(=O)=O)cc2)oc1C` yielded an inhibition of 71.4%.
Compound `CSc1ccc(C(=O)C2CCCN(C(=O)c3nonc3C)C2)cc1` (stereo unspecified) has an inhibition of 62.8%.
For `CSc1ccc(C(=O)C2CCCN(C(=O)c3ccc4c(c3)OCO4)C2)cc1` (stereo unspecified), the inhibition was 71.2%.
`C=CCN(CC=C)C(=O)C1CC(=O)N(c2ccc(Br)cc2)C1` (stereo unspecified) showed an inhibition of 0.89%.
`O=c1cc(NS(=O)(=O)c2ccccc2)nc(SCc2c(Cl)cccc2Cl)[nH]1` showed an inhibition of -0.92%.
